{"source": "the supplement of paper PMC12340641", "note": "The full ranking holds about 1,000 compounds; the median of “relative growth in counter assay (no AraC = 100%, AraC + DMSO = 0%)” is about -1.1, and the highest 2% start at about 20. This excerpt belongs to a sample that is enriched for the highest values.", "data": [{"test_system": "HEK293FT dCK*-only", "assay": "relative growth in counter assay (no AraC = 100%, AraC + DMSO = 0%); higher = more growth rescue independent of IKZF1", "conditions": "compound concentration: 5 uM; AraC concentration: 0.3 uM; overnight pretreatment + 4 days AraC", "protocol": "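Growth recovery screen of the molecular-glue-like (Specs) library. HEK293FT cells expressing a dCK*-IKZF1 fusion (primary) or dCK* alone (counter) were pretreated overnight with compound at 5 uM, then given 0.3 uM AraC for 4 days. Hoechst nuclei were counted by imaging. Primary: normalised to pomalidomide (100%) and DMSO (0%), mean of 2 replicates. Counter: normalised to no-AraC (100%) and AraC+DMSO (0%), single replicate.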", "units": {"relative growth in counter assay": "%"}, "values": [{"smiles": "Cc1ccnc(NS(=O)(=O)c2ccc(NC(=O)Cc3c(F)cccc3Cl)cc2)n1", "relative growth in counter assay": 10}, {"smiles": "CC(=O)N1CCCC(c2csc(Nc3ccc(C)cn3)n2)C1", "note": "(stereo not given)", "relative growth in counter assay": 2.06}, {"smiles": "Cc1cc(C)nc(NS(=O)(=O)c2ccc(NC(=O)C(C)Oc3ccccc3F)cc2)n1", "note": "(stereo not given)", "relative growth in counter assay": 5.27}, {"smiles": "COc1nccnc1NS(=O)(=O)c1ccc(NC(=S)NC(=O)/C=C/c2cccs2)cc1", "relative growth in counter assay": 8.21}, {"smiles": "Cc1cc(C)nc(NS(=O)(=O)c2ccc(NC(=O)CSc3nc(C)cc(C)n3)cc2)n1", "relative growth in counter assay": -6.83}, {"smiles": "O=C(/C=C/c1ccco1)N1CCCC(c2csc(Nc3ccccn3)n2)C1", "note": "(stereo not given)", "relative growth in counter assay": 11.1}, {"smiles": "O=C(C1CCCCC1)N1CCC(c2cccc(Nc3nccs3)n2)CC1", "relative growth in counter assay": -10.8}, {"smiles": "COCC(C)NC(=O)CN1CCC(c2cccc(Nc3ncc(C)s3)n2)CC1", "note": "(stereo not given)", "relative growth in counter assay": -1.08}, {"smiles": "Cc1cnc(Nc2cccc(C3CCN(C(=O)C4CCC(=O)N4)CC3)n2)s1", "note": "(stereo not given)", "relative growth in counter assay": -24.6}, {"smiles": "Cc1cnc(Nc2cccc(C3CN(C(=O)C4CCCC(C)C4)CCO3)n2)s1", "note": "(stereo not given)", "relative growth in counter assay": -12.6}, {"smiles": "CCCCc1cnc(Nc2cccc(C3CCN(C(=O)C(C)(C)NC(=O)COC)CC3)n2)s1", "relative growth in counter assay": -10.6}, {"smiles": "Cc1cnc(Nc2cccc(C3CN(C(=O)C4CCCO4)CCO3)n2)s1", "note": "(stereo not given)", "relative growth in counter assay": -14.9}, {"smiles": "CC(=O)N1CCC(c2csc(Nc3ccc(F)cn3)n2)CC1", "relative growth in counter assay": 4.68}, {"smiles": "COc1cccc(C(=O)Nc2ccc(S(=O)(=O)Nc3ncccn3)cc2)c1", "relative growth in counter assay": -5}, {"smiles": "Cn1nccc1/C=C/C(=O)N1CCCC1c1csc(Nc2ccccn2)n1", "note": "(stereo not given)", "relative growth in counter assay": -0.93}, {"smiles": "CC(=O)N1CCCC1c1cccc(Nc2nc(C)cs2)n1", "note": "(stereo not given)", "relative growth in counter assay": -5.77}, {"smiles": "Cc1cc(C)nc(NS(=O)(=O)c2ccc(Nc3nc(-c4ccc(Cl)cc4)cs3)cc2)n1", "relative growth in counter assay": -7.62}, {"smiles": "CCCCc1cnc(Nc2cccc(C3CCN(C(=O)[C@@H]4CCCN4CCO)CC3)n2)s1", "relative growth in counter assay": 2.3}, {"smiles": "Cc1cc(NS(=O)(=O)c2ccc(NC(=O)c3cc4ccccc4o3)cc2)nc(C)n1", "relative growth in counter assay": -3.17}, {"smiles": "Cc1ccc(OCC(=O)Nc2ccc(S(=O)(=O)Nc3cc(C)nc(C)n3)cc2)c(C)c1", "relative growth in counter assay": -2.7}, {"smiles": "COc1ccc(Cl)cc1NC(=O)CSc1nnc2c(n1)[nH]c1ccc(F)cc12", "relative growth in counter assay": 5.27}, {"smiles": "Cc1ccc(C(C)(C)C(=O)N2CCCC2c2cccc(Nc3ncc(C)s3)n2)cc1", "note": "(stereo not given)", "relative growth in counter assay": -21}, {"smiles": "Cc1cnc(Nc2cccc(C3CCN(CC(=O)N4CCC(C)CC4)CC3)n2)s1", "relative growth in counter assay": -9.8}, {"smiles": "Cc1ccc(CC(=O)N2CCOC(c3cccc(Nc4nccs4)n3)C2)cc1C", "note": "(stereo not given)", "relative growth in counter assay": -4.97}, {"smiles": "Cc1csc(Nc2cccc(C3CCCN3CC(N)=O)n2)n1", "note": "(stereo not given)", "relative growth in counter assay": 16.8}]}]}
